This passage reports Potency and activity change, negative = inhibition results from PubChem BioAssay AID2551 (National Center for Advancing Translational Sciences (NCATS), 2010).

The campaign covered roughly 310,000 compounds. About 17,000 (5.5%) were called active. Entries that show only a call come without a potency. Inconclusive results (about 11%) are left out. The call rests on the fitted dose curve; in most records, active means well fitted inhibition curve with a large enough effect; inconclusive means small, poorly fitted or top-dose-only effect, or effect the other way; inactive means no such curve, though single readings can be large or run the other way. This excerpt belongs to a sample that is enriched for actives.
Potency means the concentration at half of the fitted maximal effect.

Nuclear receptor ROR-gamma (Mus musculus), sequence (P51450 whole entry, looked up, the tested form may be a part): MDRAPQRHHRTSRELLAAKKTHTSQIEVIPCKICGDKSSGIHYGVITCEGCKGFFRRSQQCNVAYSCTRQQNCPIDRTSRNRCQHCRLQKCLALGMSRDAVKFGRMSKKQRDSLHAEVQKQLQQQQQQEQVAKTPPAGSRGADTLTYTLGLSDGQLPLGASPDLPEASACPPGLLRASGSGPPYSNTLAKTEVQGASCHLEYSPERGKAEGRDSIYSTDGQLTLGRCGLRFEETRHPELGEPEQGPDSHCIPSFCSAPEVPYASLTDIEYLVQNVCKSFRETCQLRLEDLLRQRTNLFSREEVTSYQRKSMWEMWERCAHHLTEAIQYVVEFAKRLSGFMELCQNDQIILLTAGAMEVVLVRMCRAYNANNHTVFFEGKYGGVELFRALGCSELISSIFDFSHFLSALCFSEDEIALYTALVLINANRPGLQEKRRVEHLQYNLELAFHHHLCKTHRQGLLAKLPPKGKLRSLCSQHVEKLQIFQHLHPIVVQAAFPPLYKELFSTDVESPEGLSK

This experiment concerns the target Nuclear receptor ROR-gamma (Mus musculus) (UniProt P51450). The experiment in a line: qHTS for inhibitors of ROR gamma transcriptional activity. Further: nearly all actives have a fitted effect of over 60% in size. The settings on record: Drosophila S2 Gal4-RORgamma UAS-luciferase reporter, 20 h; series mostly up to 53.6 µM. The essentials: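 In this cell-based reporter format, copper sulfate (700 uM final) drives Gal4–ROR gamma fusion expression from a metallothionein promoter in Drosophila Schneider cells; compounds preincubated 1 hr, reporter read after 20 hr at ambient temperature.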
In the case of `COc1cccc(N(CC(=O)NC2CCCC2)C(=O)CCCC(=O)Nc2ccccn2)c1`, the Potency result is “inactive”. Still for that read-out and setting: next, `O=C(NCc1ccccn1)[C@]1(C(F)(F)F)C[C@H](CCc2ccccc2)CCCO1`: “inactive”.

As for `O=C(O)c1cccc(S(=O)(=O)Nc2ccc(O)cc2Sc2nc3ccccc3s2)c1`, the Potency is 10 µM (active). On to `CCOc1cccc(-n2nnnc2-c2ccc(OC)cc2)c1`, for which the Potency entry is “inactive”.

With `COc1ccc(C(=O)NC(=S)N2CCNC(=O)C2CC(=O)OC(C)C)cc1` (stereo not given), the Potency was 4.47 µM (active). The same measure, in the same setting: in the case of `CCOC(=O)c1c(NC(=O)CCC(=O)NCc2ccco2)sc2c1CCCC2` it was “inactive”; in that of `Cc1cc(C)n(-c2c(F)c(F)c(COC(=O)c3ccccc3)c(F)c2F)n1`, “inactive”. For `Oc1ccc(/C=N/Nc2nc(-c3ccccc3F)nc3ccccc23)c(O)c1`, the Potency was 10 µM (active). On the same count and under the same terms, in the case of `COc1cccc(/C=N/NC(=O)c2cccc([N+](=O)[O-])c2)c1OS(=O)(=O)c1ccc(C)cc1` it was “inactive”; in that of `O=C(Cc1ccc([N+](=O)[O-])cc1)Nc1ccc(C(=O)N2CCOCC2)cc1`, “inactive”.

Take `COc1ccc(CN2CCN(C(=O)CCC(=O)Nc3nnc(C(C)C)s3)CC2)cc1F`: the Potency entry was “inactive”. The same measure, in the same setting: next, `N=c1oc2ccccc2cc1C(=O)NCc1ccccc1`: “inactive”; `COc1ccc(C2=NN(C(C)=O)C(c3ccccc3)C2)cc1` (stereo not given): “inactive”. On the same count and under the same terms, next, `CCN1C(=NCC(C)C)N[C@@H](CCc2ccccc2)[C@H](C(=O)NCC(C)C)[C@H]1C`: “inactive”. On the same count and under the same terms, next, `Cc1cccc([C@@H]2[C@@H]3C(=O)N(C)C(=O)[C@@H]3[C@@H]3C(=O)Nc4ccccc4C(=O)N23)c1`: “inactive”. Consider `O=C(CN1CCN(c2ccc(Cl)cc2)CC1)c1ccccc1`, for which the Potency entry is “inactive”. On the same count and under the same terms, in the case of `O=C(COc1ccc2c3c(c(=O)oc2c1)CCCC3)NCC(O)c1ccccc1` (stereo not given) it was “inactive”; in that of `CCOC(=O)c1ccc(NC(=O)CNC(=O)c2ccco2)cc1`, “inactive”; in that of `COc1cccc(CNC(=O)CN(C)S(=O)(=O)c2ccc3c(c2)c(=O)n(C)c(=O)n3C)c1`, “inactive”. The same measure, in the same setting: in the case of `O=C(NCCc1cccc(F)c1)C1CCCN(c2nc3ccccc3s2)C1` (stereo not given) it was “inactive”; in that of `COc1ccc([N+](=O)[O-])cc1NCC(=O)c1ccc(C)cc1`, “inactive”. The same measure, in the same setting: in the case of `CCCCn1c(=S)[nH]c2ncccc2c1=O` it was 2 µM (active); in that of `CC(C)c1nc(SCC(=O)Nc2cccc(C(=O)O)c2)c2c3c(sc2n1)CCCC3`, “inactive”. Turning to `CCNC(=S)Nc1ccc(OC(F)(F)F)cc1`, the Potency is 8.91 µM (active). Still for that read-out and setting: in the case of `Nc1nc(SCc2cccc(Br)c2)n[nH]1` it was “inactive”; in that of `O=C(Cc1ccccc1F)NC1CCSc2ccccc21` (stereo not given), “inactive”; in that of `O=c1[nH]n(-c2cccc(Cl)c2)c2ncccc12`, “inactive”. For the compound `CCCNC(=O)CCc1c(C)nc2c(c(C)nn2-c2ccc(C)cc2)c1C`, the Potency entry is “inactive”. For the compound `CCc1ccc(-c2nn(-c3ccccc3)cc2CSC(=N)N)cc1`, the Potency was 11.2 µM (active).

As to `Cc1ccc(CN(C)Cc2cc(=O)oc3cc(C)c(Cl)cc23)cc1`, the Potency result was “inactive”. Turning to `c1ccc(-c2noc(-c3cccs3)n2)nc1`, the Potency was 1.26 µM (active). Same read-out and setting: in the case of `CCc1cccc(C)c1NC(=S)N(CCCN1CCN(C)CC1)Cc1cccs1` it was “inactive”; in that of `S=C(Nc1cccc(Cl)c1)Nc1ccc2cn[nH]c2c1`, “inactive”; in that of `Cn1c(=O)oc2cc(S(=O)(=O)NCCC(=O)NCc3ccccc3Cl)ccc21`, “inactive”. On the same count and under the same terms, next, `CN(C)c1ccc(/C=C2\NC(=S)N(Cc3ccccc3)C2=O)cc1`: 5.01 µM (active); `CCc1ccc(NC(=O)CS(=O)CC(=O)NCCCc2ccccc2)cc1` (stereo not given): “inactive”; `Cc1ccc(NC(=O)[C@H](Cc2ccccc2)NC(=O)C2CCNCC2)cc1`: “inactive”.

For `COc1cccc(C(=O)Nc2ccc(N3CCCC3)cc2)c1`, the Potency result is “inactive”.

Consider `COc1ccc(NC(=O)CSc2nncc(=O)n2N)cc1OC`, for which the Potency result is “inactive”.

Turning to `CN(C)c1ccc(S(=O)(=O)NCC(=O)NCC2CCCCC2)cc1[N+](=O)[O-]`, the Potency entry is “inactive”.

As for `C=CCn1c(SCC(=O)NCCCO)nc2sc3c(c2c1=O)CCC3`, the Potency entry is “inactive”. As to `COc1ccc(NS(=O)(=O)c2ccc(NC(C)=O)cc2)cc1OC`, the activity change, negative = inhibition is 35.4% [at 0.365 µM] (inactive). `CC(C)C(NS(=O)(=O)c1cccs1)C(=O)Nc1nc(C(C)(C)C)cs1` (stereo not given): the Potency is 11.2 µM (active). The same measure, in the same setting: in the case of `NC(N)=N/N=C/c1ccc(Cl)c([N+](=O)[O-])c1` it was “inactive”; in that of `O=C(/C=C/c1cn(-c2ccccc2)nc1-c1ccc2c(c1)OCCO2)NCCCN1CCOCC1`, 17.8 µM (active).

Regarding `NS(=O)(=O)c1ccc(CCNC(=S)Nc2ccc(S(N)(=O)=O)cc2)cc1`, the Potency entry was “inactive”. Still for that read-out and setting: in the case of `CC1C(=O)Nc2ccc(S(=O)(=O)N3CCN(c4ccccc4F)CC3)cc2NC1=O` (stereo not given) it was “inactive”; in that of `Cc1ccc(/C=N/NC(=S)Nc2cccc(S(=O)(=O)N(C)C)c2)o1`, 1.26 µM (active); in that of `CC1CCN(C(=O)/C(=C\c2ccccc2)NC(=O)c2ccccc2)CC1`, “inactive”.

On to `O=C(NCCCN1CCOCC1)c1cc(-c2ccccc2F)no1`, for which the Potency result was “inactive”. Still for that read-out and setting: in the case of `Cc1nn(C(C)(C)C)c(OC(=O)CC(C)C)c1S(=O)(=O)c1ccccc1` it was “inactive”; in that of `O=C(Cc1nc2ccccc2[nH]c1=O)c1ccc(Cl)cc1`, “inactive”.

`CN(CC(=O)Nc1ccccc1C(F)(F)F)C(=O)Cc1ccccc1F`: the Potency entry is “inactive”. On the same count and under the same terms, in the case of `COc1ccc(-c2nnc(NC(=O)CS(=O)(=O)c3ccc(Cl)cc3)o2)c(OC)c1` it was 17.8 µM (active); in that of `Cc1onc(-c2ccccc2)c1C(=O)Nc1ccccc1C#N`, “inactive”. On the same count and under the same terms, in the case of `Cc1ccc(CNC(=O)C2(C(F)(F)F)C/C(=C\Cc3ccccc3)CCCO2)o1` (stereo not given) it was “inactive”; in that of `CN(CC(=O)Nc1ccc(Cl)cc1)C(=O)CNC(=O)c1ccc2ccccc2c1`, “inactive”; in that of `CCCCCC(=O)NC(=S)NNC(=O)c1ccc([N+](=O)[O-])cc1`, 14.1 µM (active). The same measure, in the same setting: next, `CC(=O)NS(=O)(=O)c1ccc(N/C(N)=N/c2nc(C)cc(C)n2)cc1`: “inactive”. For the compound `CCCN1CCN(C(=O)CCCNC(=O)c2ccc(Cl)cc2)CC1`, the Potency result was “inactive”. Same read-out and setting: in the case of `C=CCc1c(C)nc2cc(-c3ccccc3)[nH]n2c1=O` it was “inactive”; in that of `CCOC(=O)N1CCN(C(=O)c2cn(C)c3ccc(S(=O)(=O)N4CCCC4)cc3c2=O)CC1`, “inactive”; in that of `C/C(=N\NC(=S)NC1CCCCC1)c1ccc(C)o1`, 0.631 µM (active). Same read-out and setting: in the case of `O=C(COc1ccc([N+](=O)[O-])cc1)Nc1cccc(C(=O)Nc2ccccc2C(=O)O)c1` it was “inactive”; in that of `Cc1cc(C(=O)N/N=C/c2cc([N+](=O)[O-])cc(C)c2O)n[nH]1`, 10 µM (active). With `CC1CCCCN1C(=O)Cn1c(=O)oc2cc(S(=O)(=O)N3CCCCC3)ccc21` (stereo not given), the Potency entry is “inactive”. On the same count and under the same terms, in the case of `O=C(CN1CCN(c2ccc(F)cc2)CC1)Nc1ccccc1` it was “inactive”; in that of `O=C(CNC(=O)c1ccc(-c2ccccc2)cc1)OCc1ccc(Cl)cc1`, “inactive”; in that of `COc1ccc(/C=C(/NC(=O)c2ccc(C)cc2)c2nc3ccccc3[nH]2)cc1OC`, “inactive”. On the same count and under the same terms, in the case of `N#Cc1c(N2CCCCC2)nc(N)c2c(N)nc(SCC(=O)O)cc12` it was 3.98 µM (active); in that of `Cc1coc2c1c(C)cc1oc(=O)c(CC(=O)NCC(=O)N[C@H](C(=O)O)C(C)C)c(C)c12`, “inactive”. Same read-out and setting: in the case of `Cc1ccc(Nc2nc(-c3sc(NC(=O)c4ccccc4)nc3C)cs2)cc1` it was “inactive”; in that of `Cc1c(CN2CCC(CO)(CCOc3ccccc3)CC2)[nH]c2ccc(Cl)cc12`, 11.2 µM (active). As to `CCOC(=O)c1sc(NC(=O)CCN2CCOCC2)c(C(=O)OCC)c1C`, the Potency entry was “inactive”. Same read-out and setting: next, `CCN(CC)S(=O)(=O)c1ccc(NC(=O)c2cnc(C)cn2)cc1`: “inactive”; `Clc1ccc(-c2nc3ccccn3c2CN2CCSCC2)cc1`: 12.6 µM (active). The same measure, in the same setting: next, `O=C(Cc1ccc(Br)cc1)NCCN1CCOCC1`: “inactive”. As to `O=S(=O)(O)c1nc2ccccc2n1Cc1ccc(Cl)cc1`, the Potency result was “inactive”. Take `Cn1cc[n+](C)c1COc1ccc(C=O)cc1`: the activity change, negative = inhibition was -16.6% [at 1.91 µM] (inactive).

`Cc1cccc(NC(=O)c2nc[nH]c2C(=O)NCC(=O)OCc2ccccc2)c1`: the Potency was 12.6 µM (active). On the same count and under the same terms, next, `COc1ccc(C)cc1Nc1nc(-c2c(C)[nH]c3ccccc23)cs1`: “inactive”; `O=C(NCCc1c[nH]c2ccccc12)C(=O)NCC1CCCO1` (stereo not given): “inactive”.

In the case of `COc1ccc(/C=N/OCc2ccccc2C#N)c(OC)c1`, the Potency result is “inactive”. Consider `COc1cccc(N(CC(=O)NCc2ccccc2)C(=O)CCC(=O)Nc2nccs2)c1`, for which the Potency result is “inactive”. Take `Clc1ccc2nc(-c3ccccc3)nc(C(Cl)Cl)c2c1`: the Potency result is “inactive”.

As to `C=Cn1cc[n+](CC(=O)c2ccc(OC)c(OC)c2)c1`, the Potency entry is “inactive”. The same measure, in the same setting: in the case of `CCCCN(CCCC)CCCNC(=O)CN1C(=O)COc2ccc(S(=O)(=O)N3CCC(C)CC3)cc21` it was “inactive”; in that of `C=CCNC(=S)NNC(=O)COc1c(Cl)cc(Cl)cc1Cl`, 1.26 µM (active). On the same count and under the same terms, next, `CN(CC1CCCO1)S(=O)(=O)c1ccc(C(=O)Nc2ccc([N+](=O)[O-])cc2)cc1` (stereo not given): “inactive”.

Regarding `COc1ccc(S(=O)(=O)NCC(=O)NC2CC2)cc1OC`, the Potency result is “inactive”. Still for that read-out and setting: next, `COc1ccc(-c2csc(NC(=O)c3ccc(N4C(=O)CCC4=O)cc3)n2)cc1OC`: “inactive”. Still for that read-out and setting: next, `O=[N+]([O-])c1ccccc1N/N=C1\CCc2ccccc21`: “inactive”; `CC(C)c1ccc(NC(=O)Cn2ncc3ccccc32)cc1`: “inactive”; `CN1c2ccccc2-c2nc3ccccc3n2C1c1ccco1` (stereo not given): 14.1 µM (active).

In the case of `CCN1N=C(c2ccccc2)CCC1=O`, the Potency entry was “inactive”. On the same count and under the same terms, in the case of `CC(=O)NCCc1ccc(S(=O)(=O)Nc2ccc(C)c(S(=O)(=O)N3CCOCC3)c2)cc1` it was “inactive”. Turning to `O=C(Nc1nc(-c2cccnc2)cs1)c1ccccc1F`, the Potency entry is “inactive”. The same measure, in the same setting: in the case of `O=C(Nc1ccc(NC(=O)c2ccco2)c(Cl)c1)c1cccc([N+](=O)[O-])c1` it was “inactive”. Same read-out and setting: next, `COc1ccc(-c2oc3ncn(Cc4ccco4)c(=N)c3c2-c2ccc(OC)cc2)cc1`: 12.6 µM (active); `Oc1ccccc1C1=NN(c2ccccc2)C(c2ccccc2)C1` (stereo not given): “inactive”; `O=C(NNC(=S)NC(=O)c1cn(-c2ccccc2)nc1-c1ccccc1)c1ccncc1`: 2.82 µM (active).

As for `COc1ccc(/C=C2\SC(=N)N(c3ccc(F)cc3)C2=O)cc1`, the Potency entry is “inactive”. Same read-out and setting: in the case of `COc1cc(C(=S)NCc2ccccc2)cc(Br)c1O` it was “inactive”; in that of `Cc1cccc(-c2noc(CCC(=O)NC3CCCC3)n2)c1`, “inactive”.

`COc1cc(CN2CCCC(C(=O)c3ccc(SC)cc3)C2)cc(Cl)c1O` (stereo not given): the activity change, negative = inhibition is -3.37% [at 1.91 µM] (inactive). Take `CCOC(=O)c1ccc(N2C(=O)CC(N(C)Cc3ccccc3)C2=O)cc1` (stereo not given): the Potency entry is “inactive”. On to `Cc1cccc(NC(=S)Nc2ccc3cn[nH]c3c2)c1`, for which the Potency entry was “inactive”. `CC(=O)Nc1cccc(NC(=O)c2c(-c3ccccc3)noc2C)c1`: the Potency result was “inactive”. On to `O=C(O)/C=C/c1ccc2c(c1)OCCO2`, for which the Potency entry is “inactive”. For the compound `Cc1ccc2c(c1)c1ncn(CCC3=CCCCC3)c(=O)c1n2C`, the Potency result is “inactive”.
